# Screens deposited in PubChem BioAssay by National Center for Advancing Translational Sciences (NCATS).
# SMN2 splice up: increases expression of the SMN2 splice variant | HEK293 SMN2-luciferase splicing reporter, luminescence, 30-36 h | AID 1458 | 210,000 tested, 2.8% active | Potency, µM (top dose mostly 46.1 µM), for inactives: at the highest dose activity change, positive = activation, actives largely listed as activators; note: % of control where 0% means no effect; nearly all actives have a fitted effect of over 55% in size
#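 HEK293 cells carry an SMN2 minigene-luciferase reporter in which exon 7 inclusion puts luciferase in frame. Cells were seeded at 2000 cells/well, attached for 10-12 hours, then exposed to compounds for 30-36 hours at 37C before ONE-Glo luminescence.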
# ELG1 genotoxic: genotoxicity induction in ELG1-luciferase HEK293T cells; HEK293T ELG1-luciferase reporter, luminescence, 16 h; Potency, µM (highest dose often 46 µM), for inactives: top-dose activity change, positive = activation, usual class: activators; 330,000 tested, 1.3% active; note: % of control where 0% means no effect; nearly all actives have a fitted effect of over 60% in size
#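 16 hr compound incubation (37 °C, 5% CO2) of HEK293T cells carrying luciferase-tagged ELG1; luciferase then measured by ONE-Glo luminescence after 30 min at RT.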
# ELG1 DNA repair: ELG1-dependent DNA repair inhibition; HEK293T ELG1-luciferase reporter, luminescence, 16 h; DNA damage induced by 5-fluorouridine; Potency, µM (top dose mostly 46.1 µM), for the others: top-dose activity change, negative = inhibition, hits mostly inhibitors; 330,000 tested, 2.3% active; note: % is set by controls: 0 for no effect and ±100 for the full control effect; nearly all actives have a fitted effect of over 55% in size
#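 DMSO vehicle served as the neutral condition. Each well held 2,000 cells given 5-fluorouridine plus compound; after 16 hr at 37 °C/5% CO2, ONE-Glo was added and luciferase measured 30 min later.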
# FLuc counter: firefly luciferase modulation, counter-screen for miR-21 project. purified FLuc, Km substrates, luminescence inhibition. AID 588342. 360,000 tested, 6.9% active. P08659. Potency, µM (titrated, usually from 57.5 µM), for inactives: top-dose activity change, negative = inhibition, usual class: inhibitors;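 note: plate controls were vehicle for no effect and reference inhibitor for full effect; nearly all actives have a fitted effect of over 55% in size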
# Target sequence (P08659 whole entry, looked up): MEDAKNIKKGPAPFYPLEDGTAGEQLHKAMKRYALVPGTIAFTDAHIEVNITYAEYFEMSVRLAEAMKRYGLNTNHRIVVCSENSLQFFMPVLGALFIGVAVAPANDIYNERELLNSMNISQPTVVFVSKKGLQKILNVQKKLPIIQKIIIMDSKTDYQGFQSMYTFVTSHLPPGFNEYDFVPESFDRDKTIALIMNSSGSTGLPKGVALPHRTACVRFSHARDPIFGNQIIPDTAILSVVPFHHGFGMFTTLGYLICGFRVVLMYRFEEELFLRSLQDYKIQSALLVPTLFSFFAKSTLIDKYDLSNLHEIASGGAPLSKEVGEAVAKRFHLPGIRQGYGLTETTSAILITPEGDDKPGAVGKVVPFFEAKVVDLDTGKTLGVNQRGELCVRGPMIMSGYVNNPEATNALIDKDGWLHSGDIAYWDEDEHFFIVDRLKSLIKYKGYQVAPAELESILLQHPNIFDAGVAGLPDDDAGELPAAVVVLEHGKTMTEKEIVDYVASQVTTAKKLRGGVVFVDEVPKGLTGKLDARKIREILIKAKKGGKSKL
#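 Purified P. pyralis luciferase, 10 nM final, with Km-level 10 uM D-luciferin and 10 uM ATP in 50 mM Tris acetate pH 7.5, 10 mM Mg acetate, 0.01% Tween-20, 0.05% BSA; 6-point qHTS titration about 60 µM downward; luminescence read.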
# NPC1 prom act: activates the NPC1 promoter; Potency, µM (highest dose often 9.22 µM), without a hit: at the highest dose activation, usual class: activators; Huh7 NPC1 promoter luciferase reporter, 24 h; 320,000 tested, 2.4% active; note: % of control where 0% means no effect; nearly all actives have a fitted effect of over 60% in size
#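 NPC1 promoter–luciferase Huh7 cells; 24 h compound; luminescence.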
# Rab9 promoter act: activators of Rab9 promoter | Huh7 Rab9 promoter-luciferase reporter, luminescence, 24 h | Potency, µM (titrated, usually from 9.22 µM), without a hit: at the highest dose activation, negative = inhibition, hits mostly activators | 320,000 tested, 2.8% active; note: % of control where 0% means no effect; nearly all actives have a fitted effect of over 60% in size
#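 Huh7 cells stably carrying Rab9 promoter–luciferase reporter, plated 1500 cells/well, compound added after 2 h and incubated 24 h at 37 °C; luciferase luminescence then read after 10 min with detection reagent.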
# * marks the source's active call; other numbers are inactive results; u = inconclusive; x = no result given; [ ] = another dose, or the depositor's remark. Only some compounds are listed: those with a hit (about 9.2% of all), similar ones and a draw of the others. Calls come from the whole dose curve; as a rule, active = well fitted curve in the direction sought with a large enough effect; inconclusive = small, poorly fitted or top-dose-only effect, or another doubt; inactive = no such curve, though single readings can be large; an effect the other way counts as inactive or inconclusive. Potency is the fitted concentration of half-maximal effect.
SMILES,SMN2 splice up,ELG1 genotoxic,ELG1 DNA repair,FLuc counter,NPC1 prom act,Rab9 promoter act
CCOC(=O)c1c(NC(=O)COC(=O)c2ccccn2)sc2c1CCC2,-15%,u,25%,-1%,-3%,-2%
COc1ccc(C(=O)n2cc(C(=O)c3cc(C)ccc3O)cn2)cc1OC,-4%,-3%,23µM*,-3%,2%,-1%
CC(=O)NC1=C(OS(=O)(=O)c2ccc(C)cc2)CN(C)C1=O,-15%[9.22 µM],x,x,x,x,x
CC1CCc2c(sc(NC(=O)CN3CCN(C(=O)c4ccco4)CC3)c2C#N)C1 (stereo not drawn),-27%,-3%,16µM*,u,1%,-1%
Cc1cc(NC(=O)C2CCCCC2)nc2c1c(=O)oc1ccccc12,-8%,-3%,8%,-8%,0%,0%
CN(CCCC1CCCC1)C(=O)CC1C(=O)NCCN1Cc1cccc(F)c1F (stereo not drawn),x,-2%,-4%,2%,-1%,9%
O=C(CSc1nnc(Nc2ccccc2)s1)NC1CCCC1,x,-1%,14%,x,x,x
O=C(CCc1nc(-c2cccs2)no1)Nc1ccccc1[N+](=O)[O-],x,x,x,-4%,x,x
CNc1ncc(C(=O)c2ccccc2)s1,17%,u,u,u,u,u
C=C(C)C1CC=C(C)/C(=N\NC(=O)CCC(=O)Nc2ccc(C)c(C)c2)C1 (stereo not drawn),x,-5%,-14%,2%,1%,0%
CCc1ccc(-n2c(=O)c3c4c(sc3n(CC(=O)c3ccc(F)cc3)c2=O)CCC4)cc1,-2%,x,x,-6%,x,x
O=C(/C=C/c1ccccc1)Oc1ccccc1C(=S)N1CCOCC1,x,-1%,0%,3%,1%,-1%
O=C(c1cc(-c2ccco2)on1)N1CCCc2ccccc21,2%,8%,u,u,14%,12%
COc1ccccc1CNc1ccc(N2CCCCC2)cc1,7%,u,u,15µM*,16%,17%
Cc1cccc(-c2noc(-c3ccccc3C(=O)NCc3ccco3)n2)c1,x,1%,-1%,9.5µM*,u,u
Cc1csc(NC(=O)c2ccc(COc3ccccc3)o2)n1,x,1%,u,17µM*,1µM*,u
O=C(Nc1nc(-c2ccccc2)cs1)c1ccco1,x,-15%,u,15µM*,u,u
C/C(=N/NC(=O)c1ccccn1)c1ccc(O)cc1,x,16µM*,u,24µM*,3.5µM*,2.8µM*
CC(=O)N(CC(C)C(=O)O)c1c(I)cc(I)c(N)c1I (stereo not drawn),x,9%,25%,0%,2%,-3%
COc1nc(-c2ccc(C)cc2)ccc1-c1noc(-c2ccc(C(C)(C)C)cc2)n1,12%,x,x,0%,x,x
c1ccc(Cn2ccc(-c3cnc(-c4ccccc4)s3)n2)cc1,x,u,u,1.9µM*,1.4µM*,1.1µM*
Cn1c(CCNC(=O)c2ccccc2F)nnc1SCC(=O)Nc1nncs1,x,-1%,13%,0%,0%,3%
C=CCOc1ccccc1CN1CCC(Oc2cc(C(=O)NC3CC3)ccc2OC)CC1,x,-5%,1%,0%,-4%,-5%
COc1ccc(Nc2ncnc3c2oc2ccccc23)cc1,11µM*,8.9µM*,u,9.5µM*,2.5µM*,1.3µM*
O=C(/C=C/c1ccc2c(c1)OCO2)Nc1cccnc1,13µM*,3.7µM*,u,2.4µM*,2.2µM*,1.3µM*
SMILES,SMN2 splice up,ELG1 genotoxic,ELG1 DNA repair,FLuc counter,NPC1 prom act,Rab9 promoter act
CSc1nc2sc3c(c2c(=S)[nH]1)CC(C)(C)OC3,x,-2%,-9%,19µM*,2%,17%
COc1ccc(-c2cc3ccc(OCC(C)=O)cc3oc2=O)cc1,x,u,u,1.9µM*,1.3µM*,1µM*
Cc1cc(O)c(NC(=O)c2ccc(Br)o2)cc1C,14µM*,u,u,u,20%,17%
CCC(=O)Nc1cccc(C(=O)/C=C/c2ccc(F)cc2)c1,-62%,-20%,-3%,15µM*,-4%,-14%
CCCN1CCN(c2ncnc3sc(C(=O)Nc4c(C)cc(C)cc4C)c(C)c23)CC1,x,x,x,2%,x,x
Cc1ccc(/C=C/c2nc3ccccc3n2S(=O)(=O)c2cccc(Cl)c2)cc1,x,x,x,0.67µM*,x,x
Cc1nc2ccccc2c(=O)n1/N=C/c1cn(-c2ccccc2)nc1-c1cccs1,-17%,-1%,u,2.7µM*,19%,26%
NC(=O)c1ccccc1NC(=O)CN1CCN(Cc2ccccc2)CC1,x,-1%,-2%,-2%,-1%,1%
CCc1ccc(Nc2nnc(SC3CCOC3=O)s2)cc1 (stereo not drawn),3%,4%,u,21µM*,-1%,-5%
CCOC(=O)c1c(C)[nH]c(C(C)=NNC(=O)Cn2nc(C)cc2C)c1C,x,1%,10%,x,x,x
O=c1c2c3c(sc2ncn1/N=C/c1ccco1)CCCC3,u,7%,21%,0%[2.3 µM],10%,9%
N/C(=N\OC(=O)COc1ccc(Br)cc1Cl)c1cccnc1,18µM*,u,u,8.5µM*,u,u
CN(C)c1ccc(NC(=O)Cn2cc(S(=O)(=O)Cc3ccccc3Cl)c3ccccc32)cc1,x,x,x,9.5µM*,x,x
CC(=O)CSc1ccc(-c2nc3ccccc3[nH]2)cn1,x,u,u,4.3µM*,0.56µM*,0.71µM*
c1ccc2c(c1)NC1(CCCC1)n1c-2nc2ccccc21,11%,2%,u,19µM*,29%,2%
Cc1cc(NC(=O)/C=C/c2ccccc2Cl)n(-c2nc3ccccc3[nH]2)n1,11µM*,7%,u,1.3µM*,u,2µM*
c1ccc2c(c1)[nH]c1c(NCC3CCCO3)ncnc12 (stereo not drawn),x,-10%,15µM*,-1%,-3%,2%
Nc1c(C(=O)Nc2ccc3c(c2)OCCO3)nnn1Cc1cccc(Br)c1,x,8%,u,u,u,4µM*
COCCCNC(=S)NNC(=O)c1cc(-c2ccncc2)nc2ccccc12,x,8%,19%,8.5µM*,-1%,0%
Cc1nc2cc(-c3cccc(Cl)c3)nn2c(N2CCN(C(=O)c3ccco3)CC2)c1C,-5%,0%,u,17µM*,-2%,3%
COC(=O)c1ccc(OC)c(CN2CCCN(Cc3ccc(F)cc3)S2(=O)=O)c1,x,-8%,13µM*,1%,4%,-8%
Cn1c(CO)cnc1SCc1ccc(Cl)cc1,8%,7%,u,-16%,3.5µM*,u
